Test results: PubChem BioAssay (Tox21)
Activity calls are given as the source filed them. A call without a number means that no potency is given here. Unless noted, the call rests on the fitted dose curve; in most records, active means well fitted curve in the direction sought with a large enough effect in the repeat runs; inconclusive means weak or mixed curves; inactive means no such curve, though single readings can be large; an effect the other way counts as inactive or inconclusive. Non-standard residues stand in square brackets, D forms with d. Residues, ends and D or L forms follow the SMILES beside them. Orn = NCCC[C@H](N)C(=O)O

Assays:
[1] = qHTS assay for small molecule agonists of the p53 signaling pathway (AID 651631; calls by dose curve; further: nearly all actives have a fitted effect of over 15% in size; further: potency means the concentration at half of the fitted maximal effect)
Method in brief: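 p53RE-bla HCT-116 cells; compounds 16 h, 37 °C; LiveBLAzer B/G FRET substrate 2 h RT; fluorescence intensity read-out, qHTS format.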

[2] = qHTS assay for small molecules that induce genotoxicity in human embryonic kidney cells expressing luciferase-tagged ATAD5 (AID 651632); further: nearly all actives have a fitted effect of over 15% in size; further: potency means the concentration at half of the fitted maximal effect
Method in brief: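 Luminescence read-out: after 16 hr compound exposure at 37C, ATAD5-luciferase HEK293T cells received Amplite, 30 min RT, then CCD imaging. A rise in signal marks genotoxic stress.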

[3] = qHTS assay for small molecule agonists of the p53 signaling pathway - cell viability (AID 651633; calls by dose curve; further: nearly all actives have a fitted effect of over 30% in size; further: potency means the concentration at half of the fitted maximal effect)
Method in brief: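 p53RE-bla cells were treated with compound for 16 hours at 37 C. Cytotoxicity was then measured as CellTiter-Glo luminescence after 30 min at room temperature.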

[4] = qHTS assay for small molecules that induce genotoxicity in human embryonic kidney cells expressing luciferase-tagged ATAD5 - cell viability (AID 651634; calls by dose curve; further: nearly all actives have a fitted effect of over 25% in size; further: potency means the concentration at half of the fitted maximal effect)
Method in brief: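 HEK293T ATAD5-luc cells, 2,000/well; compound 15.5 hr, 37C/5% CO2; CellTiter-Fluor 30 min, 37C; fluorescence read.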

[5] = qHTS assay for small molecule disruptors of the mitochondrial membrane potential - cell viability (AID 720634; calls by dose curve; further: nearly all actives have a fitted effect of over 20% in size; further: potency means the concentration at half of the fitted maximal effect)
Method in brief: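 Luminescence from CellTiter-Glo (ATP content) gave viability in HepG2 cells, read in the same wells as the MMP dye assay after 1 hr compound exposure at 37 C.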

[6] = qHTS assay for small molecule disruptors of the mitochondrial membrane potential (AID 720635); further: potency means the concentration at half of the fitted maximal effect
Method in brief: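 HepG2 cells exposed to compound 1 hr at 37C, then Mito-MPS dye 30 min. Ratio read of aggregate (540/590 nm) versus monomer (490/535 nm) fluorescence.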

[7] = qHTS assay to test for compound auto fluorescence at 590 nm (red) in HepG2 cells (AID 720674)
Method in brief: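 Seeding: 2,000 HepG2 cells/well, MEM/10% FBS, overnight 37 C. Dosing: compound vs DMSO. Incubation: 1 hr, 37 C, 5% CO2. Read: fluorescence 540 ex/590 em, Rose Bengal sodium as red reference.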

[8] = qHTS assay to test for compound auto fluorescence at 535 nm (green) in HepG2 cells (AID 720675)
[9] = qHTS assay to test for compound auto fluorescence at 460 nm (blue) in HEK293 cells (AID 720678)
Method in brief: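 HEK293, 2,000 cells/well, 10% dialyzed FBS; attach 4-5 hr 37C; pin compound or DMSO; o/n 37C/5% CO2; fluorescence 405/460 nm; triamterene-equivalent units.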

[10] = qHTS assay to test for compound auto fluorescence at 590 nm (red) in HEK293 cells (AID 720679)
Method in brief: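 Intensity at 540nm excitation and 590nm emission is reported as Rose Bengal sodium-equivalent autofluorescence. Measurements followed overnight exposure (37C, 5% CO2) of HEK293 cells, 2,000 per well, to 23 nL compound.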

[11] = qHTS assay to test for compound auto fluorescence at 535 nm (green) in HEK293 cells (AID 720680)
[12] = qHTS assay to test for compound auto fluorescence at 460 nm (blue) in HEK293 cell free culture (AID 720681)
Method in brief: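 Compounds were added to cell-free DMEM with 10% FBS and fluorescence read directly. The blue channel used 405 nm excitation and 460 nm emission, with triamterene as the reference fluorophore.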

[13] = qHTS assay to test for compound auto fluorescence at 535 nm (green) in HEK293 cell free culture (AID 720682)
Method in brief: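 Cell-free medium (DMEM, 10% FBS) receives compound or DMSO by pintool. Plate read directly at Ex 485/Em 535 nm. Signal converted to fluorescein equivalency.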

[14] = qHTS assay to test for compound auto fluorescence at 590 nm (red) in HEK293 cell free culture (AID 720683)
Method in brief: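 Cell-free wells of DMEM with 10% FBS received compound, and intrinsic fluorescence was read at excitation/emission 540/590 nm. Values expressed as equivalence to Rose Bengal sodium.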

[15] = qHTS assay to test for compound auto fluorescence at 590 nm (red) in HepG2 cell free culture (AID 720684)
Method in brief: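 Auto fluorescence equivalency versus Rose Bengal sodium, red channel Ex/Em 540/590 nm; compounds in cell-free MEM/10% FBS; DMSO vehicle control.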

[16] = qHTS assay to test for compound auto fluorescence at 460 nm (blue) in HepG2 cell free culture (AID 720685)
Method in brief: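 Cell-free plates of MEM plus 10% FBS received 23 nL compound or DMSO vehicle; blue-channel (405/460 nm) intensity scored against triamterene as reference fluorophore.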

[17] = qHTS assay to test for compound auto fluorescence at 535 nm (green) in HepG2 cell free culture (AID 720686)
[18] = qHTS assay to test for compound auto fluorescence at 460 nm (blue) in HepG2 cells (AID 720687)
Method in brief: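 HepG2 cells in MEM with 10% FBS, attached overnight at 37 C, were exposed to compound or DMSO for 1 hr at 37 C, 5% CO2. Blue fluorescence was read at 405/460 nm, with triamterene as reference fluorophore.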

[19] = target: Glucocorticoid receptor (Homo sapiens) (UniProt P04150); assay: qHTS assay to identify small molecule agonists of the glucocorticoid receptor (GR) signaling pathway (AID 720691; active means well fitted activation curve with a large enough effect in the signal ratio in the repeat runs, not every such curve was filed as active; inconclusive means weak or mixed curves, or effect the other way; inactive means no such curve, though single readings can be large or run the other way; the % refers to the signal ratio; further: potency means the concentration at half of the fitted maximal effect); conditions: GR-bla HeLa, beta-lactamase reporter ratio, 18 h; activation: at 62.4 µM (top of the series)
Method in brief: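 HeLa GR-bla reporter line; cells pre-incubated 4 h, compound in DMSO 18 h at 37 C; LiveBLAzer B/G FRET substrate 2 h RT; fluorescence intensity read-out.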

[20] = target: Glucocorticoid receptor (Homo sapiens) (UniProt P04150); assay: qHTS assay to identify small molecule antagonists of the glucocorticoid receptor (GR) signaling pathway (AID 720692; active means well fitted inhibition curve with a large enough effect in the signal ratio in the repeat runs, not every such curve was filed as active; inconclusive means weak or mixed curves, or effect the other way; inactive means no such curve, though single readings can be large or run the other way; the % refers to the signal ratio)
Method in brief: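 Read-out: beta-lactamase FRET substrate fluorescence, 2 h at room temperature, in HeLa cells stably carrying a GRE-driven bla reporter. Compounds were co-incubated with 5 nM dexamethasone agonist (final) for 18 h at 37 C.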

Glucocorticoid receptor (Homo sapiens), sequence (P04150 whole entry, looked up): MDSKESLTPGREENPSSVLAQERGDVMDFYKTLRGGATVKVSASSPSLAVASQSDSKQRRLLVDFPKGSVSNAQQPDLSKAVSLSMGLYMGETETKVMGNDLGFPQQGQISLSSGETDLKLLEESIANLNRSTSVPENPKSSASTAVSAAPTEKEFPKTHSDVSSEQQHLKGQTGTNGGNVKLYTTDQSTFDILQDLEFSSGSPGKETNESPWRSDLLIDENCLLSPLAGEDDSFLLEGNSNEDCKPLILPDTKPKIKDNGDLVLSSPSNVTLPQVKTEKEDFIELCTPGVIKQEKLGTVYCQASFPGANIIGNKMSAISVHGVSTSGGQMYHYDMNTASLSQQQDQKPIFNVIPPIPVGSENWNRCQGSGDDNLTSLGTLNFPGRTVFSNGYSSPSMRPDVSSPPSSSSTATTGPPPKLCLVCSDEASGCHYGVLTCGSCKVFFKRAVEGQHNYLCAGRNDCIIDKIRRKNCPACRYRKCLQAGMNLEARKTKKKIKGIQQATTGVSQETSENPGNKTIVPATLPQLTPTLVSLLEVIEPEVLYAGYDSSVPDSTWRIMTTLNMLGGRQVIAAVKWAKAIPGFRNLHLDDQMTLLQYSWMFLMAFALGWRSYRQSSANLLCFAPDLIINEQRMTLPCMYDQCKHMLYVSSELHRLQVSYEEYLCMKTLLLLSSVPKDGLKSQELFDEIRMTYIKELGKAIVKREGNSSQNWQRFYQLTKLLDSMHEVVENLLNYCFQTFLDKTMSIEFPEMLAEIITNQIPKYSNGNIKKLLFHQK

Compound | Potency [1] | Potency [2] | Potency [3] | Potency [4] | Potency [5] | Potency [6] | outcome [7] | Potency [8] | Potency [9] | outcome [10] | outcome [11] | Potency [12] | outcome [13] | outcome [14] | outcome [15] | Potency [16] | Potency [17] | Potency [18] | Potency [19] | Potency [20]
CO/N=C(\C(=O)N[C@@H]1C(=O)N2C(C(=O)O)=C(CSc3nc(C)c(CC(=O)O)s3)CS[C@H]12)c1csc(N)n1 | inactive | inactive | inactive | inactive | inactive | inactive | inactive | inactive | inactive | inactive | inactive | inactive | inactive | inactive | inactive | inactive | inactive | inactive | inactive | –
O=C1CCC(c2ccccc2)(C2CCN(Cc3ccccc3)CC2)C(=O)N1 (stereo unspecified) | inactive | inactive | inactive | inactive | inactive | inactive | inactive | inactive | inactive | inactive | inactive | inactive | inactive | inactive | inactive | inactive | inactive | inactive | inactive | –
C[C@H](Cc1ccc(O)c(O)c1)[C@@H](C)Cc1ccc(O)c(O)c1 | inactive | inactive | inactive | inactive | inactive | 13.3 µM (active) | inactive | inactive | inactive | inactive | inactive | inactive | inactive | inactive | inactive | inactive | inactive | inactive | inactive | –
N[C@H](C(=O)O)[C@@H]1CC(Cl)=NO1 | 2.98 µM (active) | inactive | 13.3 µM (active) | inactive | inactive | inactive | inactive | inactive | inactive | inactive | inactive | inactive | inactive | inactive | inactive | inactive | inactive | inactive | – | –
CCc1cn([C@H]2C[C@H](O)[C@@H](CO)O2)c(=O)[nH]c1=O | inactive | inactive | inactive | inactive | inactive | inactive | inactive | inactive | inactive | inactive | inactive | inactive | inactive | inactive | inactive | inactive | inactive | inactive | inactive | inactive
CC(C)C[C@@H]1NC(=O)[C@H](CCCN)NC(=O)[C@H](C(C)C)NC(=O)[C@@H]2CCCN2C(=O)[C@@H](Cc2ccccc2)NC(=O)[C@H](CC(C)C)NC(=O)[C@H](CCCN)NC(=O)[C@H](C(C)C)NC(=O)[C@@H]2CCCN2C(=O)[C@@H](Cc2ccccc2)NC1=O (cyclo(V[Orn]L[dF]PV[Orn]L[dF]P)) | 1.88 µM (active) | inactive | 2.66 µM (active) | 2.98 µM (active) | 13.3 µM (active) | 0.237 µM (active) | inactive | inactive | inactive | inactive | inactive | inactive | inactive | inactive | inactive | inactive | inactive | inactive | 23.9 µM [inconclusive] (active) | –
c1ccc2c(c1)OCC(CN1CCCCC1)O2 (stereo unspecified) | inactive | inactive | inactive | inactive | inactive | inactive | inactive | inactive | inactive | inactive | inactive | inactive | inactive | inactive | inactive | inactive | inactive | inactive | – | –
CC1=C(/C=C/C(C)=C/C=C/C(C)=C/C=C/C=C(C)/C=C/C=C(C)/C=C/C2=C(C)CCCC2(C)C)C(C)(C)CCC1 | inactive | inactive | inactive | inactive | inactive | inactive | inactive | inactive | inactive | inactive | inactive | inactive | inactive | inactive | inactive | inactive | inactive | inactive | inactive | inactive
FC(F)(F)C(F)(F)C(F)(F)C(F)(F)C(F)(F)F | inactive | inactive | inactive | inactive | inactive | inactive | inactive | inactive | inactive | inactive | inactive | inactive | inactive | inactive | inactive | inactive | inactive | inactive | – | –
CC(=NCc1ccccc1)c1ccccc1O | inactive | inactive | inactive | inactive | inactive | inactive | inactive | inactive | inactive | inactive | inactive | inactive | inactive | inactive | inactive | inactive | inactive | inactive | – | –
NC(=O)[C@H]1O[C@@H](O)[C@H](O)[C@@H](O)[C@@H]1O | inactive | inactive | inactive | inactive | inactive | inactive | inactive | inactive | inactive | inactive | inactive | inactive | inactive | inactive | inactive | inactive | inactive | inactive | inactive | inactive
Cc1cc(CC(C)CC(C)(C)C)n(O)c(=O)c1 (stereo unspecified) (tested in a mixture with another compound) | 9.44 µM (active) | 13.3 µM (active) | 29.8 µM (active) | inactive | inactive | 3.35 µM (active) | inactive | inactive | inactive | inactive | inactive | inactive | inactive | inactive | inactive | inactive | inactive | inactive | – | –
